Pf Dd2 inh = Plasmodium falciparum Dd2 growth inhibition. Potency, µM (titrated, usually from 28.9 µM), inactives show at the top dose activity, negative = inhibition, most hits filed as inhibitors. P. falciparum Dd2 growth, SYBR Green, 72 h. hit rate 4.3% among 120,000; active = well fitted inhibition curve with a large enough effect;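 also: plate controls were DMSO vehicle for no effect and reference drug for full effect; nearly all actives have a fitted effect of over 65% in size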
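Infected erythrocytes (Dd2, 0.3% parasitemia, 2.5% hematocrit final) are added to compound in RPMI-1640/Albumax II medium, grown 72 h at 37C in low oxygen, then lysed with saponin/Triton-X containing SYBR Green and read by fluorescence.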
An asterisk follows results filed as active; i = inactive; [ ] = another dose, or the depositor's remark. The full list was thinned out, with hits kept by preference. Potency is read from the fitted curve at half-maximal effect.

SMILES | Pf Dd2 inh
Cc1noc(C)c1-c1cc(-c2cccc(O)c2)cn2cncc12 | 11.2µM*
Cc1cccc(C(=O)N2CCC3(CC2)OCC(C(=O)N2CCCC2)N3C(=O)c2ccc(F)cc2)c1 (stereo unspecified) | -7.1%
O=C1COCC2(CN1Cc1cccc(OC(F)(F)F)c1)CN(c1ccccn1)C2 | i
CCc1ccc(NC(=O)c2ccc(F)c(S(=O)(=O)N3CCC(C)CC3)c2)cc1 | -17.7%
O=C(Cc1cccc(F)c1)Nc1ccc2ncnc(N3CCCCC3)c2c1 | -13.5%
O=C1CC2(CCN([S+](=O)([O-])c3cccc(C(F)(F)F)c3)CC2)Oc2ccccc21 | i
COc1ccccc1CC(=O)Nc1ccc2ncnc(N3CCCCC3)c2c1 | i
CC(C)CN1CCCC(c2nc3ccc(F)cc3c(=O)[nH]2)C1 (stereo unspecified) | 5.01µM*
N#Cc1cccc(-c2cn3c(n2)N(C(=O)c2ccoc2)CCC3)c1 | i
O=C(O)C[C@@H]1CCN(C(=O)c2ccc(F)cc2)C[C@@H]1CCN1CCCCC1 | i
Cc1noc(C)c1-c1cc2c(c(-c3cccc(CO)c3)c1)C(=O)N(C)C2=O | i
Cc1cccc(-c2noc(CCCC(=O)N3CCC4(CC(=O)NC4=O)C3)n2)c1 (stereo unspecified) | -12.2%
COc1cccc(-n2c(SCC(=O)c3ccccc3)nc3c([nH]c4ccccc43)c2=O)c1 | 7.6%
CC#CCn1cc2c3c(cccc31)[C@H](CC(C)C)N[C@H](C(=O)OC)C2 | i
C=CCNC(=O)c1ccc2cncn2c1 | -11.1%[44.1 µM]
CCCc1noc(-c2cn(C3CCN(C(=O)c4cccc(N(C)C)c4)CC3)nn2)n1 | 3.55µM*
Cn1ncnc1CCNC(=O)[C@H]1CCC[C@H](O)C1 | 1.0%
CC(C)c1nc2c(c(-c3ccc(O)cc3)n1)CN(C(=O)c1ccc(C(F)(F)F)cc1)CC2 | i
O=C(O)c1ccccc1C(=O)N[C@H]1CO[C@H]2[C@@H]1OC[C@@H]2n1nnnc1Oc1cccc(N2CCOCC2)c1 | -1.9%
COC[C@@H]1CN(C(=O)c2ccccc2OC)C[C@H]1c1nc(C2CC2)no1 | -16.3%
Cc1cc(C)c2c(=O)cc(C(=O)Nc3ccc(S(=O)(=O)N(C)Cc4ccccc4)cc3)oc2c1 | i
O=c1c(S(=O)(=O)c2ccccc2)cn(Cc2ccccc2)c2cc(N3CCOCC3)c(F)cc12 | 8.91µM*
CCn1nccc1C(=O)N1CC(N(Cc2cccnc2)CC(C)C)C1 | -25.2%
CCOc1ccc(CC(=O)N2c3ccccc3CC2c2nc(C3CC3)no2)cc1OCC (stereo unspecified) | -0.8%[5.79 µM]
COc1cccc(C(=O)N2CCC(c3nc(-c4cccnn4)no3)CC2)c1 | -11.3%
SMILES | Pf Dd2 inh
O=C(c1cc[n+]([O-])cc1)N1CCC(C2CCN(Cc3cccnc3)CC2)C1 (stereo unspecified) | -4.2%
O=C1c2ccccc2CN1C1CCN([S+](=O)([O-])c2cccc(C(F)(F)F)c2)CC1 | 48.8%
Cc1[nH]c2ccccc2c1C1(O)C(=O)N(Cc2ccc(Cl)cc2)c2ccccc21 (stereo unspecified) | i[5.79 µM]
CCc1ccccc1NC(=O)Cn1c(-c2ccc(F)cc2)nc(C)c(CCO)c1=O | -10.8%
O=C(Nc1nccs1)c1ccc2c(c1)OCCN(c1ccccc1)C2 | 10µM*
Cc1cccc(S(=O)(=O)c2cn(C)c3cc(N4CCN(c5ccccc5)CC4)c(F)cc3c2=O)c1 | 40.8%
Cc1cc(C)c2c(=O)cc(C(=O)Nc3sc4c(c3C(=O)NCc3ccco3)CCCC4)oc2c1 | -2.6%
CCC(=O)N1CCc2cc(Br)cc(S(=O)(=O)N3CCN(c4cc(C)ccc4C)CC3)c21 | 5.5%
O=C(CC1CCCN(c2cn[nH]c(=O)c2)C1)N1CCN(c2ccccc2)CC1 (stereo unspecified) | -11.6%
CCOc1ccc(C2c3c(oc4cc(C)c(C)cc4c3=O)C(=O)N2c2ccccn2)cc1 (stereo unspecified) | -7.5%
O=C1NC[C@@H](CCC(=O)N2CCCCC2)N2C[C@@H](NC(=S)Nc3ccc(Cl)cc3)C[C@@H]12 | 6.31µM*
COc1cccc(N2C(=O)NC(=NC3CCCC3)C23CCCN(C(=O)c2ccccc2)C3)c1 (stereo unspecified) | 8.5%
CCn1nccc1C(=O)N1CCCC(c2nn[nH]n2)C1 (stereo unspecified) | 12.6%
O=C1N(c2ccccn2)C[C@H]2CN(CC3CC3)CCN12 | -15.3%[44.1 µM]
COc1cccc(-c2noc(CC3CCN(C(=O)c4ccc(N(C)C)cc4)CC3)n2)c1 | 5.01µM*
COc1cc(CN2CCCC(c3[nH]ccc3C(N)=O)C2)ccc1F (stereo unspecified) | -29.2%
COc1cccc(Nc2ccc3nnc(-c4cc(OC)ccn4)n3n2)c1 | i
COCCN1C(=O)c2cccn2CC1CNC(=O)c1[nH]nc2c1COc1ccccc1-2 (stereo unspecified) | -4.9%
COc1nccnc1NC1CCN(C(=O)Cc2ccsc2)CC1 | 10.4%[5.79 µM]
CC(C)c1ccc(C(=O)N2CCC(Cc3nc(-c4ccc(F)cc4)no3)CC2)cc1 | -17.7%
CC(C)N1C[C@H](C(=O)NCCC2=CCCCC2)[C@H](C(=O)O)C1 | -10.2%

Bioassay records from PubChem BioAssay.
